Bioassay records as filed in PubChem BioAssay.
JMJD2A Tudor: blocks the human JMJD2A Tudor domain | O75164 | AlphaScreen JMJD2A-Tudor / H3K4me3 peptide binding | Potency, µM (series often up to 114 µM), for the others: top-dose activity change, negative = inhibition, actives largely listed as inhibitors | 4.4% of 390,000 active; also: % is scaled to controls: 0 for no effect and ±100 for the full control effect; nearly all actives have a fitted effect of over 50% in size
HP1b binding inh: inhibitors of HP1-beta chromodomain binding to methylated histone tails. Potency, µM (doses to about 114 µM), for inactives: top-dose activity change, negative = inhibition, hits mostly inhibitors. AlphaScreen HP1-beta / biotin-H3K9me3 peptide binding. P83916. AID 540317. 0.56% of 390,000 active; also: nearly all actives have a fitted effect of over 70% in size
Target sequence (P83916 whole entry, looked up): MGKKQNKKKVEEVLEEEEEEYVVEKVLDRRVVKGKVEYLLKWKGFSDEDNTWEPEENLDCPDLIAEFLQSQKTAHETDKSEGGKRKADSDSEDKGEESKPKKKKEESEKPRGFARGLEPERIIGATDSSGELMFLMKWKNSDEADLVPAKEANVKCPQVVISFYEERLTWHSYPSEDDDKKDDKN
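HP1-beta protein (50 nM final) preincubated 30 min at room temperature with biotinylated H3(1-18)K9me3 peptide (50 nM) in PBS pH 7.4, 0.01% Tween-20, then compound added for 30 min. AlphaScreen streptavidin donor/nickel chelate acceptor beads (10 ug/mL final), 30 min dark, luminescence read.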
BAZ2B inh: inhibitors of human BAZ2B bromodomain | Q9UIF8 | AlphaScreen BAZ2B-H3K14Ac peptide displacement | Potency, µM (series often up to 114 µM), for the others: top-dose activity change, negative = inhibition, hits mostly inhibitors | 4.4% of 360,000 active; also: % is scaled to controls: 0 for no effect and ±100 for the full control effect; nearly all actives have a fitted effect of over 60% in size
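Compounds, titrated to a top concentration of 110 uM, were incubated 30 min at room temperature with preformed BAZ2B/acetyl-K14 H3 peptide complex (50 nM each). Proximity signal was measured by AlphaScreen after 20 min with beads.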
PLK1 PBD inh: inhibitors of human PLK1 polo-box domain binding; AID 720504; Potency, µM, for inactives: max response, negative = inhibition, usual class: inhibitors; P53350; 2.8% of 360,000 active; Plk1 PBD binding of FITC phosphopeptide, fluorescence polarization; also: series mostly up to about 57 µM; % is scaled to controls: 0 for no effect and ±100 for the full control effect; nearly all actives have a fitted effect of over 65% in size
Target sequence (P53350 whole entry, looked up, the tested form may be a part): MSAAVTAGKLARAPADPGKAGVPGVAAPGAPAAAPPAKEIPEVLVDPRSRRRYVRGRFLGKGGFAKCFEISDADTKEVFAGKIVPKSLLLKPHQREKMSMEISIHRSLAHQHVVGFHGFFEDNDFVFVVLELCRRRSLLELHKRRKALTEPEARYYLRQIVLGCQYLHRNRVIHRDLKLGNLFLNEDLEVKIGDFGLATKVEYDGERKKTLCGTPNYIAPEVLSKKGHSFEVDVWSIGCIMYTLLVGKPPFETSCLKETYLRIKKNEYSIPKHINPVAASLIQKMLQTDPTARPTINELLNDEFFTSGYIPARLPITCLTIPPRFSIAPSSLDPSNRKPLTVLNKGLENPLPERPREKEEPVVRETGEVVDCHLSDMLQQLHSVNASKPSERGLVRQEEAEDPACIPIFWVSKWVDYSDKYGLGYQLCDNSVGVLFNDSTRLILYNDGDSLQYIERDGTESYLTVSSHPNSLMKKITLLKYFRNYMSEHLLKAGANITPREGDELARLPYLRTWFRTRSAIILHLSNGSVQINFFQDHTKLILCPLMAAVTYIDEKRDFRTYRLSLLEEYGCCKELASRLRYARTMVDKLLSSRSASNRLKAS
G9a block: blocks human histone lysine methyltransferase G9a; Q96KQ7; G9a H3K9 monomethylation, AlphaScreen, 2 h; Potency, µM (doses to about 102 µM), inactives show top-dose activity, negative = inhibition, hits mostly inhibitors; 8.8% of 350,000 active; also: % is scaled to controls: 0 for no effect and ±100 for the full control effect; nearly all actives have a fitted effect of over 75% in size
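AlphaScreen detection with an anti-monomethyl H3K9 antibody quantified product after a 2 h room-temperature reaction containing 500 nM biotinylated H3K9 peptide, 20 µM SAM and 20 nM enzyme, which had been preincubated 15 min with compound.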
Sfp PPTase inh: Sfp phosphopantetheinyl transferase inhibition; 3.5% of 310,000 active; Q9F4F7; Potency, µM, for inactives: largest response in the series, negative = inhibition, actives largely listed as inhibitors; Biochemical Sfp PPTase activity, qHTS;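 also: the enzyme is Sfp with the accession as filed and its product quenches rhodamine fluorescence; 0% = enzyme reaction without inhibitor and -100% = no enzyme wells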
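Sfp 15 nM + cpd, 15 min RT; start w/ rhodamine-CoA 5 uM, BHQ-2-YbbR 12.5 uM (final); 50 mM Hepes pH 7.6, 10 mM MgCl2, 0.01% NP-40, 0.01% BSA; read 525/598 nm at 0 and 30 min.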
* hit, by the source's call; u = inconclusive; x = no result given; [ ] = remark or other dose. Only some compounds are listed: those with a hit (about 12% of all), similar ones and a draw of the others. Calls follow the shape of the dose curve; as a rule, active = well fitted curve in the direction sought with a large enough effect; inconclusive = small, poorly fitted or top-dose-only effect, or another doubt; inactive = no such curve, though single readings can be large; an effect the other way counts as inactive or inconclusive. Potency is read from the fitted curve at half-maximal effect.

SMILES	JMJD2A Tudor	HP1b binding inh	BAZ2B inh	PLK1 PBD inh	G9a block	Sfp PPTase inh
CCN(CC(=O)Nc1ccc(NC(C)=O)cc1)C(=O)c1cccc(S(=O)(=O)N2CCc3ccccc3C2)c1	-6.2%	27.8%	-5.7%	-5.6%	3.16µM*	x
COCc1oc2ccc(NS(=O)(=O)c3ccc(C)cc3)cc2c1C(=O)OC	-21.1%	4.4%	-0.8%	x	-29.0%[59 µM]	x
Cc1cc2ccccn2c1C(=O)c1ccc(NN)c([N+](=O)[O-])c1	39.8µM*	31.6µM*	17.8µM*	5.6%	10µM*	-27.6%
Cc1ccc(C(=O)Nc2ccccc2C(=O)O)cc1S(=O)(=O)Nc1ccc(Br)cc1	-21.5%	-0.1%	x	u	x	x
O=C(NCc1ccco1)c1ccc2c(=O)n(CC3CCCO3)c(=S)[nH]c2c1 (centres undefined)	-11.3%	45.0%	9.1%	-4.0%	8.91µM*	-11.8%
Cc1ccc(-c2nn(-c3ccccc3)c3[nH]c(=O)c(CNCCN(C)C)cc23)cc1	x	x	-7.0%	x	7.8%[12.7 µM]	u
Cc1ccc(C(=O)NCc2ccncc2)cc1S(=O)(=O)Nc1cccc(C)c1C	-4.8%	13.4%	-17.9%	5.6%	-46.6%	3.6%
CCOC(=O)[C@H]1[C@H]2COc3ccccc3[C@@H]2N2C(=O)[C@@H](CO)NC(=O)[C@@]12C	-24.8%	16.7%	7.0%	-10.7%	11.1%[0.501 µM]	x
COc1cccc(NC(=S)NNC(=O)C(C)n2nc(C)c([N+](=O)[O-])c2C)c1 (centres undefined)	-6.4%	19.4%	-3.9%[57.1 µM]	u	39.8µM*	20.8%
CCCCn1nnnc1SCC(=O)c1cc(Cl)ccc1OC	34.3%	62.5%	18.2%	-7.9%	64.9%	-18.1%
Cn1c(C(=O)N2CCN(C(=O)c3ccco3)CC2)cc2c(=O)n3ccccc3nc21	-20.8%	32.0%	9.8%	-8.1%	u	20µM*
Cc1ccc(OCC(COCc2ccccc2)NC(C)C)cc1 (centres undefined)	1.41µM*	u	x	-4.3%	x	x
COc1ccc(S(=O)(=O)Nc2cccc(-c3ccc(N4CCCC4)nn3)c2)c(OC)c1	-30.0%	-34.5%[57 µM]	-10.0%	x	7.94µM*	x
CC(NC(=O)c1ccccc1Cl)C(=O)N1CCN(Cc2ccc3c(c2)OCO3)CC1 (centres undefined)	-6.9%	26.3%	-3.4%	-2.0%	13.8%[2.33 µM]	x
Oc1c(N=Nc2ccccn2)ccc2ccccc12	2.82µM*	5.01µM*	3.16µM*	-10.5%	18.9%[0.501 µM]	-14.9%
O=C(O)Cc1ccc2c(c1)Cc1cccnc1O2	x	x	x	2.3%	x	x
COc1ccc(C2=NOC(C)(c3nnc(-c4ccccc4)o3)C2)cc1 (centres undefined)	u	7.6%	x	1.1%	x	x
CCc1ccc(C(c2ccccc2)c2c(C)[nH]c3ccccc23)s1 (centres undefined)	-19.4%	22.0%	-16.0%	x	-28.3%[59 µM]	x
COc1ccc(N2CCN(C(=O)COC(=O)CCOc3ccc(C(C)(C)C)cc3)CC2)cc1	-0.7%	19.8%	-9.8%	-0.2%	-42.3%	x
O=c1cc(CN2CCN(Cc3ccccc3)CC2)c2ccc(O)cc2o1	-20.5%	-1.2%	-18.9%	2.4%	4.7%	12.2%
CN(C)C(=C(C#N)C#N)N1CCN(c2ccc(Cl)cc2)CC1	u	-19.8%	-3.8%	29.9µM*	-31.0%	22.0%
O=S(=O)(c1ccccc1)N1CCN(S(=O)(=O)c2ccccc2)CC1	-3.5%	12.2%	x	x	x	x
O=C(O)c1ccc2c(c1)-c1nc3ccccc3n1C2=O	17.8µM*	3.5%	u	-8.2%	39.8µM*	u
S=c1[nH]nc(CCc2ccccc2)n1-c1ccccc1	11.2µM*	6.2%	2.3%	2.2%	1.41µM*	0.4%
CO[C@H]1COC(=O)CCC[C@H](C)[C@H](OC)COC(=O)C/C=C\[C@@H]1C	x	x	x	x	x	7.7%
SMILES	JMJD2A Tudor	HP1b binding inh	BAZ2B inh	PLK1 PBD inh	G9a block	Sfp PPTase inh
COc1ccc(CNCCNC(=O)c2ccco2)c(OC)c1OC	u	u	u	-6.3%	u	-3.2%
CCOC(=O)c1c(CSc2ccccc2)n(C)c2cc(Br)c(OC)c(O)c12	-7.5%	24.7%	-21.3%	-4.4%	21.3%	12.5%
Nc1cc(N)nc(SCC(=O)c2ccccc2)n1	-17.1%	-18.8%	0.3%	23.8µM*	9.0%[12.7 µM]	9.4%
C=CCn1c(O)c(CN2CCOCC2)c(C)c(C#N)c1=O	-13.7%	20.6%	-38.6%	-10.7%	50.1µM*	7.4%
Cc1cc2oc(C(=O)NCCc3ccc(S(N)(=O)=O)cc3)cc(=O)c2cc1C	u	8.7%	-1.6%	26.7µM*	-9.4%	10.5%
Cc1nn(-c2ccccc2)c2[nH]c(=O)c(CNc3ccc4c(c3)OCCO4)cc12	u	-35.8%	35.5µM*	-13.8%	11.2µM*	22.4%
CC(C)C[C@@H](CC(=O)N[C@@H](CCC(=O)O)CC(=O)O)NC(=O)[C@@H]1CNCC[C@H]1NC(=O)C[C@H](CCCN)NC(=O)C[C@H](Cc1c[nH]c2ccccc12)NC(=O)[C@@H]1CNCC[C@H]1N	x	x	x	x	x	-23.1%
O=C(CN1CCCCC1CO)c1ccc(OC(F)F)cc1 (centres undefined)	2.1%	47.7%	-14.4%	-5.1%	56.2µM*	16.0%
CCC(=O)N1c2ccc(S(=O)(=O)CCC(=O)N3CCN(c4ccc(F)cc4)CC3)cc2CC1C (centres undefined)	-19.7%	23.4%	x	x	u	x
O=C(COc1ccc(Cl)cc1)N/N=C/c1cccc2cccnc12	-9.0%	25.5%	-5.5%	-3.0%	x	-16.4%
S=c1[nH]nc(Cc2noc3ccccc23)n1-c1ccc(Cl)cc1	u	-0.3%	-13.3%	-22.8%	1.41µM*	-7.5%
C/C(=N\NC(=O)c1ccc(F)cc1)c1ccccn1	35.5µM*	30.2%	10µM*	2.3%	u	8.9%
CN(C(=O)c1ccc(NC(=O)Cc2ccc(NC(=O)C3CCN(S(=O)(=O)c4cccc([N+](=O)[O-])c4)CC3)cc2)cc1)C1CCCC1	-24.5%	29.0%	x	-4.1%	x	x
CC1(Cc2cc(Cl)ccc2C(F)(F)F)C(=O)Nc2cc(-c3ccccc3Cl)ccc21 (centres undefined)	x	x	x	-8.9%	x	x
Cc1ccc(C)c(S(=O)(=O)N2CCCOC2CNC(=O)C(=O)NC2CC2)c1 (centres undefined)	-14.7%	11.7%	-3.1%	-2.6%	x	-19.9%
CC(=O)N1C(=O)C2(C(C#N)=C(N)Oc3n[nH]c(-c4ccccn4)c32)c2ccccc21 (centres undefined)	-19.1%[11.4 µM]	-17.4%	-32.2%	23.8µM*	-8.9%[2.33 µM]	-4.6%
O=c1c2c(nc3nc(COc4ccccc4)[nH]n13)CCC2	2.8%	45.3%	4.0%	-2.7%	-33.3%[12.7 µM]	18.6%
COc1ccc(-n2c(Cc3cccn3C)nnc2SCC(=O)Nc2cccc(C)c2C)cc1	u	15.0%	u	-5.0%	44.7µM*	-10.0%
C/C(=C/c1ccccc1)C(=O)N1CCC(C)CC1	-0.3%	40.0%	-2.9%	2.2%	23.8%	4.2%
O=S(=O)(Nc1nc2ccccc2nc1NCc1ccco1)c1cccs1	-17.3%	6.7%	-7.7%	-21.0%	50.1µM*	-22.6%
COc1ccc(CCNC2CC(C)N(C)CC2C)cc1OC (centres undefined)	-2.6%	35.0%	4.4%	-3.8%	44.7µM*	11.1%
